The list is not random: actives were taken first. Their share in the collection is about 3.2%.
p53null 39C tox: kills p53 null cells at the nonpermissive temperature. Potency, µM (highest dose often 46.1 µM), without a hit: at the top dose activity, negative = cell killing, actives largely listed as cytotoxic. hit rate 0.97% among 55,000. AID 904. H1299 p53-null (neo) cells, 39C, ATPlite viability, 24 h;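 also: 0% = DMSO only and -100% = full killing by 100 µM tamoxifen; nearly all actives have a fitted effect of over 50% in size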
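Temperature-shift cytotoxicity format: compound titrations on p53-null or A138V-expressing H1299 cells held 24 hr at 39C, cell ATP then measured, AC50 from Hill model.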
S16 viability: S16 Schwann cell cytotoxicity; hit rate 0.48% among 43,000; Potency, µM (highest dose often 57.5 µM), for the others: top-dose activity change, negative = cytotoxicity, most hits filed as cytotoxic; S16 Pmp22-F2sN Schwann cells viability, CellTiter-Glo, 24 h; also: nearly all actives have a fitted effect of over 65% in size
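Used to flag compounds lowering reporter output through toxicity, this quantitative HTS measures ATP-based CellTiter-Glo luminescence in S16 Pmp22-F2sN Schwann cells after 24 h compound exposure at 37C.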
pS6 MEF inh: mTORC1 pathway inhibition measured by phospho-rpS6; Tsc2-/- p53-/- MEF, phospho-rpS6 immunofluorescence/PI, 24 h; Potency, µM (series often up to 38.3 µM), for inactives: top-dose activity change, negative = inhibition, hits mostly inhibitors; hit rate 0.78% among 44,000;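 also: plate controls were DMSO for no effect and rapamycin for full effect; nearly all actives have a fitted effect of over 50% in size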
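Read-out: phospho-S6 Alexa-488 intensity over PI intensity per well, scored as % active cells using thresholds from rapamycin (7.5 nM) and DMSO controls. Tsc2-/-, p53-/- MEFs exposed to compound for 24 h; PI cell count recorded as viability.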
p53null 32C tox: kills p53 null cells at the permissive temperature; H1299-neo p53 null cells, ATP luminescence, 24 h, 32C; Potency, µM (titrated, usually from 46.1 µM), inactives show top-dose activity change, negative = cytotoxicity, usual class: cytotoxic; hit rate 0.62% among 55,000;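 also: 0% = DMSO only and -100% = full killing by 100 µM tamoxifen; nearly all actives have a fitted effect of over 55% in size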
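H1299-neo (p53-null) cells, 600/well, were pre-incubated overnight at 37C, then exposed to compounds at up to 46 uM for 24 hr at 32C. Viability was measured as ATP content by luminescence, and AC50 values came from Hill fits.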
PMP22 txn prim: PMP22 gene transcription modulation; S16 Pmp22-F2sN Schwann cells (luciferase reporters placed in the Pmp22 gene), FLuc/NLuc coincidence luminescence, 24 h; Potency, µM (highest dose often 57.5 µM), inactives show top-dose activity change, negative = inhibition, most hits filed as inhibitors; hit rate 2% among 43,000; AID 1508649; active = clear falling dose curves in both reporters; inconclusive = both reporters move, but less clearly or upward; inactive = either reporter flat; the % is the NLuc reporter signal
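qHTS, 1536-well. Cells seeded, compounds added by pin tool, 24 h 37C. Nano-Glo reagent 1 (lysis/FLuc), 10 min RT, read; Stop&Glo, 10 min RT, read NLuc.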
* hit, by the source's call; ? = inconclusive; . = not tested or not shown. Unless noted, calls follow the shape of the dose curve; as a rule, active = well fitted curve in the direction sought with a large enough effect; inconclusive = small, poorly fitted or top-dose-only effect, or another doubt; inactive = no such curve, though single readings can be large; an effect the other way counts as inactive or inconclusive. Unless noted, % is scaled to controls: 0 for no effect and ±100 for the full control effect; potency is read from the fitted curve at half-maximal effect.

SMILES | p53null 39C tox | S16 viability | pS6 MEF inh | p53null 32C tox | PMP22 txn prim
O=C(Nc1ccccn1)c1cc2ccccc2o1 | 5µM* | . | . | 4µM* | .
CCN(c1ccccc1)S(=O)(=O)c1ccc2[nH]cc(C(=O)NC3CCCCC3)c(=O)c2c1 | 27% | -23% | -1% | 19% | ?
O=C(Nc1cccc(Br)c1)N1CCC(CN2CCCCC2)CC1 | -5% | 0% | 0% | -1% | -1%
Cc1ccc(S(=O)(=O)c2nc(-c3cccs3)oc2SCC(=O)Nc2cc(C)cc(C)c2)cc1 | ? | 1% | 21µM* | -28% | ?
CC(C)c1ccc(N(CC(=O)O)S(=O)(=O)c2ccc3[nH]c(=O)c(=O)[nH]c3c2)cc1 | 1% | 4% | -1% | 3% | -7%
CC(C)Sc1ncc(Cl)c(C(=O)Nc2nnc(C(C)C)s2)n1 | -13% | 24% | -10% | -1% | 9%
CCCn1c(/C=C/c2ccccc2)nc2ccccc21 | ? | -5% | -8% | 16µM* | -11%
CCOc1ccccc1NS(=O)(=O)c1ccc(-c2cnc(C3CC3)o2)cc1 | ? | -17% | ? | -6% | ?
COc1ccccc1N1CCN(S(=O)(=O)CCNC(=O)COc2ccccc2F)CC1 | -8% | 5% | -10% | 3% | -19%
O=C(CCn1cnc2ccccc2c1=O)NCc1ccccc1 | 23% | 1% | -5% | -8% | -4%
COc1ccccc1CNC(=O)CCCCn1c(=O)c2ccccc2n(Cc2ccccc2F)c1=O | 2% | 3% | 0% | 17% | ?
CCOc1ccc(-n2c(-c3ccc(OC)cc3)cc3c2CC(C)(C)CC3=O)cc1 | 60% | ? | -4% | 4% | ?
O=c1c2oc3ccccc3c2n(Cc2cccc(F)c2)c(=O)n1Cc1ccco1 | -11% | 3% | -2% | -5% | 6%
COC(=O)c1ccc(Nc2nnc(-c3ccc(C)c(S(=O)(=O)N4CCN(C)CC4)c3)c3ccccc23)cc1 | 17% | ? | 21µM* | 15% | -44%
Cc1ccccc1NS(=O)(=O)c1ccc2c(c1)NC(=O)CCS2 | -14% | 2% | 4% | -5% | -13%
O=C(Nc1ccc2c(c1)Cc1ccccc1-2)c1ccc(Br)o1 | -17% | . | . | -7% | .
CCCCN(C(=O)Nc1ccc(Cl)cc1)C1CCN(C(C)=O)CC1 | 25% | -7% | -17% | 10% | -2%
COc1ccc(-c2cc(C(=O)Nc3cccc(C(C)=O)c3)no2)cc1OC | -9% | . | 5% | 5% | .
Clc1ccc(CSc2nc3ncccc3[nH]2)cc1 | ? | -4% | -7% | 10µM* | ?
CCc1ccc2nc(N3CCN(C(=O)C4CC4)CC3)sc2c1 | 20% | -1% | -13% | -20% | -10%
CCOC(=O)c1cccc(NC(=O)c2cc3cc4cc(OC)ccc4nc3s2)c1 | 7% | 9% | -1% | -4% | ?
COc1ccc(-c2nc3cc(NC(=O)Cc4ccc(Cl)cc4)ccc3o2)cc1OC | 10µM* | 7% | 4.1µM* | ? | ?
CCOC(=O)c1c(NC(=O)CSc2nc(-c3ccccc3)cc(C(F)(F)F)n2)sc(C)c1C | -13% | -5% | -1% | 0% | -20%
COc1cc(C2CC(=O)c3c([nH]c(C(=O)OC4CCCCC4)c3C)C2)cc(OC)c1OC (configuration not stated) | 2% | ? | ? | -18% | 18µM*
CCc1ccc(CNC(=O)C2CCCN(c3nnc(C)c4c(C)n(-c5ccc(OC)cc5)nc34)C2)cc1 (configuration not stated) | ? | ? | -1% | 25µM* | ?
SMILES | p53null 39C tox | S16 viability | pS6 MEF inh | p53null 32C tox | PMP22 txn prim
COC(=O)c1ccc(C2C=C(c3ccc(Cl)cc3)Nc3nc4ccccc4n32)cc1 (configuration not stated) | 10µM* | -24% | ? | 10µM* | ?
COc1cccc(N2CCN(C(=O)C3CCN(S(=O)(=O)c4ccc5c(c4)oc(=O)n5C)CC3)CC2)c1 | 11% | 10% | -1% | -8% | -21%
Cc1nn(-c2ccccc2)c2c1N(CCCC(=O)NCc1ccc(OC(C)C)cc1)C(=O)CS2 | -13% | 10µM* | 0% | -7% | ?
COc1cc(OC)c(NC(=O)c2c3c(nc4ccccc24)C(=O)N(C2CCCCC2)C3)cc1Cl | ? | 25µM* | -9% | -29% | ?
CCCS(=O)(=O)c1ncc(Cl)c(C(=O)N(Cc2ccccc2)Cc2ccco2)n1 | ? | 2.2µM* | 16µM* | 22µM* | 6.4µM*
Cc1ccc(CN2C(=O)C(=O)c3cc(Br)cc(C)c32)cc1 | 11µM* | ? | ? | ? | ?
COc1ccc(N(C(=O)Cn2nnc3ccccc32)C(C(=O)NCc2ccccc2)c2ccc(F)cc2)cc1 (configuration not stated) | -7% | 3% | 2% | -13% | -29%
CCOC(=O)c1c(NC(=O)/C=C/c2ccc(Cl)cc2)sc2c1CCC(C)C2 (configuration not stated) | 4% | -11% | -5% | -7% | -1%
CCN(CC)S(=O)(=O)c1ccc(NC(=O)CCc2c(C)nc3cc(-c4ccc(Cl)cc4)nn3c2C)cc1 | -10% | ? | 12µM* | -4% | 7.8µM*
O=C(Nc1ccccc1)Nc1nnc(SCC(=O)N2CCCCC2)s1 | 1% | -3% | -7% | -20% | -8%
COc1cc(Nc2nc(SCc3ccccc3Cl)nc3ccccc23)cc(OC)c1 | -4% | -29% | ? | -1% | ?
Cc1ccc(/C=C/c2nc3ccccc3[nH]2)cc1 | 1.6µM* | 16µM* | 14% | 0.4µM* | ?
O=C(CCC1CCCC1)Nc1ccc(OCC(=O)N2CCOCC2)cc1 | ? | . | . | 14µM* | .
CC(C)c1ccc(NC(=O)CSC2=Nc3ccccc3C3=NC(CCC(=O)NCc4ccc(F)cc4)C(=O)N23)cc1 (configuration not stated) | 86% | 28µM* | ? | 16% | ?
Cc1ccc(-c2cc(C(=O)NCc3cnn(C)c3C)c3ccccc3n2)cc1C | 0.79µM* | 1% | -7% | ? | -39%
CC(C)COc1ccc(C(=O)NCC2(N3CCN(C)CC3)CCCCC2)cc1 | -15% | ? | 16µM* | -5% | ?
Cc1ccccc1Nc1c(-c2ccc(N3CCOCC3)cc2)nc2ccccn12 | 0.32µM* | -13% | ? | 1.6µM* | 0%
COc1ccc(CNC(=O)C2CCN(c3nnc(C)c4c(C)n(-c5ccc(C)cc5)nc34)CC2)cc1 | 13µM* | ? | 1% | ? | ?
CC(C)(C)c1ccc(C2=NC(C)(C)N(CC(=O)Nc3ccc(F)c(F)c3)C2=O)cc1 | 13µM* | -12% | 1% | 3% | ?
CC1C(=O)N2CCCc3cc(S(=O)(=O)Nc4ccc(Br)cc4F)cc1c32 (configuration not stated) | -2% | -2% | 13µM* | 1% | 4%
CCc1c(C)c2ccc(O)c(CN3CCN(c4ccc(OC)cc4)CC3)c2oc1=O | 10µM* | . | 0% | ? | .

High-throughput results: PubChem BioAssay, National Center for Advancing Translational Sciences (NCATS)
